Assay outcomes (PubChem BioAssay)
G9a inh – qHTS Assay for Inhibitors of Histone Lysine Methyltransferase G9a. Potency, µM (top dose mostly 102 µM), inactives show at the highest dose activity, negative = inhibition, actives largely listed as inhibitors. Histone-lysine N-methyltransferase EHMT2 (Homo sapiens), Q96KQ7. G9a H3K9 monomethylation, AlphaScreen, 2 h. AID 504332, 2011. 350,000 tested, 8.8% active; note: % is set by controls: 0 for no effect and ±100 for the full control effect; nearly all actives have a fitted effect of over 75% in size
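Using a bead-based AlphaScreen, monomethylated H3K9 product from 2 h room-temperature reactions (G9a 20 nM, peptide 500 nM, SAM 20 uM) was detected with 0.5 ug/mL rabbit anti-H3K9me1 antibody.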
Sfp PPTase inh – qHTS Assay for Inhibitors of Bacillus subtilis Sfp phosphopantetheinyl transferase (PPTase); Potency, µM, for inactives: largest response in the series, negative = inhibition, usual class: inhibitors; 4'-phosphopantetheinyl transferase ffp (Bacillus subtilis), Q9F4F7; 310,000 tested, 3.5% active; Biochemical Sfp PPTase activity, qHTS;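 note: the enzyme is Sfp with the accession as filed and its product quenches rhodamine fluorescence; 0% = enzyme reaction without inhibitor and -100% = no enzyme wells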
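With Hepes-Na pH 7.6 buffer containing 10 mM MgCl2, Sfp (15 nM) modified BHQ-2-YbbR (12.5 uM) using rhodamine-CoA (5 uM). Two reads 30 minutes apart at 525/598 nm yielded each well's rate.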
BAZ2B block – qHTS Assay for Inhibitors of BAZ2B | Bromodomain adjacent to zinc finger domain protein 2B (Homo sapiens), Q9UIF8 | AlphaScreen BAZ2B-H3K14Ac peptide displacement | Potency, µM (titrated, usually from 114 µM), without a hit: top-dose activity change, negative = inhibition, hits mostly inhibitors | 360,000 tested, 4.4% active; note: % is set by controls: 0 for no effect and ±100 for the full control effect; nearly all actives have a fitted effect of over 60% in size
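AlphaScreen displacement of biotin-H3(5-23)K14Ac peptide (50 nM final) from BAZ2B (50 nM final) in PBS pH 7.4, 0.01% Tween-20; complex preformed 30 min RT, then compounds (top 110 uM) 30 min RT, beads 20 min dark.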
HP1b binding inh – HTS for Inhibitors of HP1-beta Chromodomain Interactions with Methylated Histone Tails; Chromobox protein homolog 1 (Homo sapiens), P83916; AlphaScreen HP1-beta / biotin-H3K9me3 peptide binding; Potency, µM (doses to about 114 µM), for inactives: top-dose activity change, negative = inhibition, most hits filed as inhibitors; 390,000 tested, 0.56% active; note: nearly all actives have a fitted effect of over 70% in size
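AlphaScreen: HP1-beta (50 nM) preformed 30 min with biotin-H3(1-18)K9me3 peptide (50 nM) in PBS pH 7.4, 0.01% Tween-20. Compound added for 30 min at RT, then streptavidin donor/nickel chelate acceptor beads (10 ug/mL) for 30 min.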
TDP1 inh – qHTS Assay for Inhibitors of Tyrosyl-DNA Phosphodiesterase (TDP1); recombinant TDP1, AlphaScreen DNA substrate cleavage; Potency, µM (titrated, usually from 130 µM), for inactives: top-dose activity change, negative = inhibition, most hits filed as inhibitors; 350,000 tested, 0.28% active; AID 485290, 2010; note: % is set by controls: 0 for no effect and ±100 for the full control effect; nearly all actives have a fitted effect of over 40% in size
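Recombinant E. coli-expressed Tdp1 (1 nM) preincubated with compound 15 min at RT, then 5'-biotin/3'-phosphotyrosine-FITC DNA substrate (15 nM) added for 5 min. AlphaScreen beads (10 ug/ml) added, 10 min RT; tyrosine-FITC cleavage read as signal loss.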
JMJD2A Tudor – qHTS Assay for Inhibitors of JMJD2A-Tudor Domain; AlphaScreen JMJD2A-Tudor / H3K4me3 peptide binding; Potency, µM (series often up to 114 µM), for inactives: at the highest dose activity change, negative = inhibition, most hits filed as inhibitors; Lysine-specific demethylase 4A (Homo sapiens), O75164; 390,000 tested, 4.4% active; note: % is set by controls: 0 for no effect and ±100 for the full control effect; nearly all actives have a fitted effect of over 50% in size
An asterisk follows results filed as active; ! = not active in a repeat; [ ] = dose if it differs, or a comment. This is a sample that favours compounds with a hit; in the whole collection about 12% have one here. Calls come from the whole dose curve; as a rule, active = well fitted curve in the direction sought with a large enough effect; inconclusive = small, poorly fitted or top-dose-only effect, or another doubt; inactive = no such curve, though single readings can be large; an effect the other way counts as inactive or inconclusive. Potency is the fitted concentration of half-maximal effect.

O=c1c2ccccc2nc(/C=C/c2cccnc2)n1CCc1ccccc1 was read as G9a inh 50µM*, Sfp PPTase inh -10%, BAZ2B block 35µM*, HP1b binding inh -23% and JMJD2A Tudor 18µM*.
Screening COc1ccc2c(c1)C=C([C@@H]1C[C@H]3CN(c4ccccc4)C(=O)[C@]34CCCN14)CO2 returned G9a inh 56µM*, Sfp PPTase inh -4%, BAZ2B block -26%, HP1b binding inh -13%, TDP1 inh 3% and JMJD2A Tudor inconclusive.
`Cc1ccc(C)c(NC(=O)CN(C)C(=O)c2cccc(N3C(=O)CCC3=O)c2)c1` gave G9a inh 40µM*, BAZ2B block -4%, HP1b binding inh 3%, TDP1 inh -4% and JMJD2A Tudor -6%.
Cc1nnc(NC(=O)CSc2nnc(-c3ccco3)n2C(C)C)s1 was read as G9a inh 18%, Sfp PPTase inh 5%, BAZ2B block -20%, HP1b binding inh 26%, TDP1 inh 1% and JMJD2A Tudor 1%.
COc1ccc(CCNC(=O)CSc2nnnn2-c2cccc(C(C)=O)c2)cc1OC was read as G9a inh 2%[59 µM], BAZ2B block -16%, HP1b binding inh 31%, TDP1 inh -2% and JMJD2A Tudor -13%.
c1ccc2c(c1)ncc1cccn12 was read as G9a inh 24%[59 µM], Sfp PPTase inh 3%, BAZ2B block 8%, HP1b binding inh 20%, TDP1 inh 4% and JMJD2A Tudor -12%.
For CCc1nnc(NC(=O)c2nc(S(=O)(=O)Cc3ccc(C)cc3)ncc2Cl)s1 the results were G9a inh 45µM*!, Sfp PPTase inh -18%, BAZ2B block inconclusive, HP1b binding inh -15%[57 µM], TDP1 inh 3% and JMJD2A Tudor 14µM*!.
For CCC1Nc2ncnc(N3CCN(c4ccccc4)CC3)c2N(Cc2ccc(OC)cc2)C1=O (centres undefined) the results were G9a inh 10%[2.33 µM], BAZ2B block inconclusive, HP1b binding inh 7%, TDP1 inh 6% and JMJD2A Tudor inconclusive.
CC(CN(C)C)CN1c2ccccc2Sc2ccc(C(F)(F)F)cc21 (centres undefined) was read as G9a inh -46%[12.7 µM] and Sfp PPTase inh -7%.
`CCc1ccc(S(=O)(=O)Nc2ccc3c(c2)sc(=O)n3C)cc1` gave G9a inh -22%[59 µM], BAZ2B block 2%, HP1b binding inh 26%[57 µM], TDP1 inh 7% and JMJD2A Tudor -14%.
NC(=O)C1CCN(C(=O)C2c3ccccc3C(=O)N3CCc4ccccc4C23)CC1 (centres undefined) was read as G9a inh 79µM*, Sfp PPTase inh inconclusive, BAZ2B block inconclusive, HP1b binding inh 9%, TDP1 inh 0% and JMJD2A Tudor -18%.
CC(C)C[C@@H](CC(=O)N[C@@H](CCC(=O)O)CC(=O)O)NC(=O)[C@@H]1CNCC[C@H]1NC(=O)C[C@H](CCCN)NC(=O)C[C@H](Cc1c[nH]c2ccccc12)NC(=O)[C@@H]1CNCC[C@H]1N was read as Sfp PPTase inh -23% and TDP1 inh 2%.
For CN(C)c1nc(-c2cn(CCC#N)c3ccccc23)cs1 the results were G9a inh 28µM*, Sfp PPTase inh -25%, BAZ2B block inconclusive, HP1b binding inh -15%, TDP1 inh -3% and JMJD2A Tudor 50µM*.
CC(=O)c1cccc(NC(=O)C2C3C=CC(C3=C(c3ccccc3)c3ccccc3)C2C(=O)O)c1 (centres undefined) was read as G9a inh 50µM*, Sfp PPTase inh 14%, BAZ2B block inconclusive, HP1b binding inh 6%, TDP1 inh -5% and JMJD2A Tudor inconclusive.
For COc1ccc(C(=O)N2CCc3ccc(NC(=O)c4ccccn4)cc3C2)cc1F the results were G9a inh 7%[12.7 µM], Sfp PPTase inh -7%, BAZ2B block -37%, HP1b binding inh 25% and JMJD2A Tudor -11%.
CCOC(=O)N1CCC2(CC1)NCCc1c2[nH]c2ccccc12 was read as G9a inh inconclusive, Sfp PPTase inh 10%, BAZ2B block -29%, HP1b binding inh 17%, TDP1 inh -12% and JMJD2A Tudor -21%.
Screening Cc1ccccc1Cn1nnc2c(=O)[nH]c(C3CCCN(C(=O)c4ccc(F)cc4)C3)nc21 (centres undefined) returned G9a inh 21%[59 µM], BAZ2B block 32%, HP1b binding inh 63%, TDP1 inh 5% and JMJD2A Tudor -2%.
`COc1ccc(CCNC(=O)c2cc(C)oc2C)cc1` gave G9a inh 3%, Sfp PPTase inh 0%, BAZ2B block -26%, HP1b binding inh 18%, TDP1 inh 4% and JMJD2A Tudor -26%.
Screening c1ccc(Nc2ncnc3ccc(-c4cccnc4)cc23)cc1 returned Sfp PPTase inh 10% and TDP1 inh -4%[56.1 µM].
COc1ccc(-c2cccc(NS(=O)(=O)c3cc(C)c(Cl)cc3C)c2)nn1 was read as G9a inh 7%[59 µM], BAZ2B block -11%, HP1b binding inh 4%[57 µM], TDP1 inh 4% and JMJD2A Tudor -29%.
Screening COc1ccccc1-n1cnc2cc(C(=O)N3CCOCC3)ccc21 returned Sfp PPTase inh 4%, BAZ2B block -2%, HP1b binding inh 17%, TDP1 inh 1% and JMJD2A Tudor -2%.
`Cn1c(-c2ccccc2Br)n[nH]c1=S` gave HP1b binding inh -16% and JMJD2A Tudor 4.5µM*.
Screening C=CCn1c(-c2ccc(S(=O)(=O)N3CCOCC3)cc2)csc1=Nc1ccccc1 returned G9a inh 7%[0.501 µM], Sfp PPTase inh -25%, BAZ2B block 6.3µM*, HP1b binding inh -11%, TDP1 inh 9% and JMJD2A Tudor inconclusive.
`C/C=C\C=C/C(=O)Nc1cccc(C2=NOC3(C2)C[C@@H](C(N)=O)N(C(=O)c2ccc(Cl)cc2)C3)c1` (some centres undefined) gave G9a inh inconclusive, Sfp PPTase inh 7.1µM*, BAZ2B block inconclusive, HP1b binding inh 11%, TDP1 inh 0% and JMJD2A Tudor -32%.
For Cc1ccc(NC(=S)N/N=C/c2ccc([N+](=O)[O-])s2)cc1 the results were G9a inh 40µM*, Sfp PPTase inh -22%, BAZ2B block 14µM*, HP1b binding inh inconclusive, TDP1 inh 0% and JMJD2A Tudor 40µM*.
